Values without a mark were called inactive. Inconclusive results are not listed. Entries that show only a call come without a potency. Activity calls are given as the source filed them. Unless noted, the call rests on the fitted dose curve; in most records, active means well fitted curve in the direction sought with a large enough effect in the repeat runs; inconclusive means weak or mixed curves; inactive means no such curve, though single readings can be large; an effect the other way counts as inactive or inconclusive.
Tests used:
[1] = qHTS assay to identify small molecule antagonists of the estrogen receptor alpha (ER-alpha) signaling pathway using the BG1 cell line in the presence of 0.1 nM 17-beta-estradiol - cell viability counter screen (AID 1259241); further: nearly all actives have a fitted effect of over 40% in size
How it was run: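 Viability in VM7Luc4E2 cells after 22 hr compound exposure under 0.1 nM 17beta-estradiol stimulation, by CellTiter-Fluor.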

[2] = qHTS assay to identify small molecule antagonists of the androgen receptor (AR) signaling pathway using the MDA cell line in the presence of 0.5 nM R1881 - cell viability counter screen (AID 1259242); further: nearly all actives have a fitted effect of over 45% in size
How it was run: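 Live-cell protease activity was measured by CellTiter-Fluor fluorescence after 30 min. Before that, MDA-kb2 MMTV-luciferase cells had 16 hr at 37C without CO2, exposed to test compounds and 0.5 nM R1881 final.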

[3] = target: Estrogen receptor (Homo sapiens) (UniProt P03372); assay: qHTS assay to identify small molecule antagonists of the estrogen receptor alpha (ER-alpha) signaling pathway using the BG1 cell line in the presence of 0.1 nM 17-beta-estradiol (AID 1259244); further: nearly all actives have a fitted effect of over 50% in size
How it was run: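 Luciferase luminescence (ONE-Glo, 30 min at room temperature) was read after 22 hr at 37C exposure to compounds plus 17beta-estradiol at 0.1 nM final. Cells were VM7Luc4E2 with endogenous ER-alpha and an ERE-driven luciferase, pre-cultured 5 days in hormone-depleted medium.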

[4] = qHTS assay to identify small molecule phospholipidosis (PLD) inducers (AID 1259344; active means well fitted curve in the direction sought with a large enough effect; an effect the other way counts as inactive or inconclusive)
How it was run: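 Image-based: LipidTOX Red pit count/intensity per well and per cell; HepG2, 24 h compound at 37 C, PFA fixation, Hoechst counterstain.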

[5] = qHTS assay to identify small molecule HDAC inhibitors (AID 1259364); further: top concentration of the series differs between compounds; nearly all actives have a fitted effect of over 45% in size
How it was run: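 Luminescence read after 30 min room-temperature HDAC-Glo incubation measures cellular class I/II HDAC activity. Compounds were applied for 2 hr at 37 C to HCT-116 wild-type cells seeded the day before.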

[6] = qHTS assay to identify small molecule HDAC inhibitors - cell viability counter screen (AID 1259365); further: series mostly up to about 92 µM; nearly all actives have a fitted effect of over 50% in size
How it was run: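 Cytotoxicity was gauged in wild-type HCT-116 cells after a brief 2hr treatment with DMSO-dissolved compounds at 37C and 5% CO2, using CellTiter-Glo luminescence developed for 30min at room temperature.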

[7] = qHTS assay to identify small molecule agonists of the sonic hedgehog signaling (Shh) pathway - cell viability counter screen (AID 1259366); further: nearly all actives have a fitted effect of over 50% in size
How it was run: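 Stable Gli1-Luc NIH/3T3 clone, 2,000 cells/well. Compound exposure 24hr at 37C. Read-out: CellTiter-Fluor fluorescence.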

[8] = qHTS assay to identify small molecule antagonists of the sonic hedgehog signaling (Shh) pathway - cell viability counter screen (AID 1259367); further: nearly all actives have a fitted effect of over 55% in size
How it was run: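 Tox21 library chemicals were tested on a Gli1-Luc NIH/3T3 clone (2,000 cells/well) stimulated by conditioned medium; viability was quantified as fluorescence from CellTiter-Fluor reagent added at 23 hr.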

[9] = qHTS assay to identify small molecule agonists of the sonic hedgehog signaling (Shh) pathway (AID 1259368; calls by dose curve;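 further: NIH/3T3-derived 3T3Gli1-Luc cells carrying a stable Gli1-driven firefly luciferase reporter; series mostly up to about 92 µM; nearly all actives have a fitted effect of over 15% in size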)
How it was run: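 Luminescence was read after 30 min at room temperature with luciferase reagent. Before that, 3T3Gli1-Luc cells (NIH/3T3 clone, stable Gli1-Luc reporter; 2,000/well) were exposed to compounds for 24 hr at 37C, 5% CO2, compounds being added 4 hr post-plating.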

[10] = qHTS assay to identify small molecule antagonists of the sonic hedgehog signaling (Shh) pathway (AID 1259369; calls by dose curve; further: nearly all actives have a fitted effect of over 45% in size)
How it was run: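 Antagonist mode: compound added to 3T3 Gli1-Luc cells followed by conditioned-medium stimulation, 24 h at 37 C, 5% CO2. Inhibition taken as loss of Gli1-driven luciferase luminescence.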

[11] = target: Estrogen receptor beta (Homo sapiens) (UniProt Q92731); assay: qHTS assay to identify small molecule agonists of the estrogen receptor beta (ER-beta) signaling pathway (AID 1259377; active means well fitted activation curve with a large enough effect in the signal ratio in the repeat runs, not every such curve was filed as active; the % refers to the signal ratio)
How it was run: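 Measured by fluorescence intensity from a B/G FRET beta-lactamase substrate (2 h, room temperature) in ER-beta-UAS-bla HEK293T cells treated with DMSO-dissolved compounds for 16 hr at 37C and 5% CO2.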

[12] = qHTS assay to identify small molecule antagonists of the estrogen receptor beta (ER-beta) signaling pathway - cell viability counter screen (AID 1259382); further: nearly all actives have a fitted effect of over 55% in size; further: potency means the concentration at half of the fitted maximal effect
How it was run: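 Cytotoxicity was measured in the same wells by CellTiter-Glo luminescence after 30 min at room temperature. Cells were ER-beta-bla HEK293T in charcoal-stripped serum, given compound together with 1 nM E2 and incubated 16 h at 37C.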

[13] = target: Estrogen receptor (Homo sapiens) (UniProt P03372); assay: qHTS assay to identify small molecule agonists of the estrogen receptor alpha (ER-alpha) signaling pathway in the presence of an antagonist (AID 1259383; calls by dose curve; further: top concentration of the series differs between compounds; nearly all actives have a fitted effect of over 15% in size)
How it was run: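 Agonist-mode confirmation run in the presence of 10.0nM (final) ICI-182,780 antagonist. The reporter was ERE-driven luciferase in VM7Luc4E2 cells, grown in charcoal-stripped serum. Cells were exposed to 15-concentration compound series for 22hr, then ONE-Glo luminescence was read.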

[14] = qHTS assay to identify small molecule agonists or antagonists of the thyroid stimulating hormone receptor (TSHR) signaling pathway - wild type cell line counter screen (AID 1259384; calls by dose curve)
How it was run: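 Wild-type Hek293 cells, 800/well, 18 h at 37C, then compound with Ro20-1724 for 30 min RT. cAMP by HTRF (cAMP-d2/anti-cAMP cryptate), 1 h RT, fluorescence read. 15 concentrations, triplicates.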

[15] = target: Thyrotropin receptor (Homo sapiens) (UniProt P16473); assay: qHTS assay to identify small molecule antagonists of the thyroid stimulating hormone receptor (TSHR) signaling pathway (AID 1259385; calls by dose curve; further: nearly all actives have a fitted effect of over 20% in size)
How it was run: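 TSHR-HEK293 cells (800/well) plated 18 h, then compounds with Ro20-1724 and TSH at 1.5 ng/mL final, 30 min at room temperature. cAMP quantified by HTRF (cAMP-d2/anti-cAMP-cryptate, 1 h); 15 concentrations in triplicate.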

[16] = qHTS assay to identify small molecule agonists of the androgen receptor (AR) signaling pathway in the presence of an antagonist - cell viability counter screen (AID 1259379);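 further: MDA-kb2 human breast cancer cells carrying an MMTV luciferase reporter; series mostly up to about 92 µM; nearly all actives have a fitted effect of over 25% in size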
How it was run: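 Cytotoxicity counter-screen run in the same wells as the nilutamide-challenged (3.0 µM final) AR agonist assay in MDA-kb2 cells. Compounds tested at 15 concentrations for 16 h, 37 °C without CO2; CellTiter-Fluor fluorescence read.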

[17] = qHTS assay to identify small molecule agonists of the estrogen receptor beta (ER-beta) signaling pathway - cell viability counter screen (AID 1259380); further: nearly all actives have a fitted effect of over 30% in size; further: potency means the concentration at half of the fitted maximal effect
How it was run: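 Cell viability counter screen: CellTiter-Glo luminescence (30 min, room temperature) measured in the same wells as the beta-lactamase readout, after 16 hr compound exposure at 37C of ER-beta-bla HEK293T cells in 2% charcoal-stripped FBS medium.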

[18] = target: Estrogen receptor beta (Homo sapiens) (UniProt Q92731); assay: qHTS assay to identify small molecule antagonists of the estrogen receptor beta (ER-beta) signaling pathway (AID 1259378; active means well fitted inhibition curve with a large enough effect in the signal ratio in the repeat runs, not every such curve was filed as active; the % refers to the signal ratio)
How it was run: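 ER-beta-UAS-bla HEK293T cells in 2% charcoal-stripped FBS medium treated with compound plus 1nM final 17-beta-estradiol for 16 hr at 37C. Beta-lactamase reporter read by FRET substrate fluorescence after 2 hours at room temperature.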

[19] = target: Androgen receptor (Homo sapiens) (UniProt P10275); assay: qHTS assay to identify small molecule agonists of the androgen receptor (AR) signaling pathway in the presence of an antagonist (AID 1259381; calls by dose curve; further: nearly all actives have a fitted effect of over 15% in size)
How it was run: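 Agonist-mode confirmation run against 3.0 uM final nilutamide: compounds titrated at 15 concentrations onto MDA-kb2 MMTV-luciferase reporter cells. Luminescence measured with ONE-Glo following 16 hr incubation, 37C, 0% CO2.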

Sequence of Estrogen receptor beta (Homo sapiens) (Q92731 whole entry, looked up): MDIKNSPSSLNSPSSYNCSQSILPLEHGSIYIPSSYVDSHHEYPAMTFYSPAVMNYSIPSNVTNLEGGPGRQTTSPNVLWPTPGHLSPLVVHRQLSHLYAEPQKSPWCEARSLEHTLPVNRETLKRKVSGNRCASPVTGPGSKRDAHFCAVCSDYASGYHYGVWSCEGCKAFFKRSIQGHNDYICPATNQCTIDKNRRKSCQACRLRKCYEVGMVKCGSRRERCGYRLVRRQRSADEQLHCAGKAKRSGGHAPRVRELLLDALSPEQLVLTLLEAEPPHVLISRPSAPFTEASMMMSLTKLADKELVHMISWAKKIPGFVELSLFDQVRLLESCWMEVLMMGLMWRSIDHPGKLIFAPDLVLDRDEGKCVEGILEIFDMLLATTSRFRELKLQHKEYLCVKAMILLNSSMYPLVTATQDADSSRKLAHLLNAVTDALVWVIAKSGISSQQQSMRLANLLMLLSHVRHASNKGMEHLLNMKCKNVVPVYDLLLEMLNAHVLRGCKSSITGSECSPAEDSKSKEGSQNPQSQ
Sequence of Estrogen receptor (Homo sapiens) (P03372 whole entry, looked up): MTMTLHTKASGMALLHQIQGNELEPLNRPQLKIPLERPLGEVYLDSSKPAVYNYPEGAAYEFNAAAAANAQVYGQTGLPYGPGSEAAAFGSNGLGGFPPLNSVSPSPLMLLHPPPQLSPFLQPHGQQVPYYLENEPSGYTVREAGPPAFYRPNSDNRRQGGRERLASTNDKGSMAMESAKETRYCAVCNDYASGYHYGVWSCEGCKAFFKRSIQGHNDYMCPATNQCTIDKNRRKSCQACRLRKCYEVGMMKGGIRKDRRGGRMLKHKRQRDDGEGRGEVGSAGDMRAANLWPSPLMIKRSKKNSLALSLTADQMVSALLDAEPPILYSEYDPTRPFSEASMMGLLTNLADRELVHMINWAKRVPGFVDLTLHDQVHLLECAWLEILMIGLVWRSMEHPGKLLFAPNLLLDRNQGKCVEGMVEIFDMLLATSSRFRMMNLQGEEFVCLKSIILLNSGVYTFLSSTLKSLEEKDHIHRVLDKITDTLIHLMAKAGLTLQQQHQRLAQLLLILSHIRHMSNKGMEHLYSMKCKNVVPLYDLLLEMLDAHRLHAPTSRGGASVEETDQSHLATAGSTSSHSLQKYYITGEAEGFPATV
Sequence of Thyrotropin receptor (Homo sapiens) (P16473 whole entry, looked up): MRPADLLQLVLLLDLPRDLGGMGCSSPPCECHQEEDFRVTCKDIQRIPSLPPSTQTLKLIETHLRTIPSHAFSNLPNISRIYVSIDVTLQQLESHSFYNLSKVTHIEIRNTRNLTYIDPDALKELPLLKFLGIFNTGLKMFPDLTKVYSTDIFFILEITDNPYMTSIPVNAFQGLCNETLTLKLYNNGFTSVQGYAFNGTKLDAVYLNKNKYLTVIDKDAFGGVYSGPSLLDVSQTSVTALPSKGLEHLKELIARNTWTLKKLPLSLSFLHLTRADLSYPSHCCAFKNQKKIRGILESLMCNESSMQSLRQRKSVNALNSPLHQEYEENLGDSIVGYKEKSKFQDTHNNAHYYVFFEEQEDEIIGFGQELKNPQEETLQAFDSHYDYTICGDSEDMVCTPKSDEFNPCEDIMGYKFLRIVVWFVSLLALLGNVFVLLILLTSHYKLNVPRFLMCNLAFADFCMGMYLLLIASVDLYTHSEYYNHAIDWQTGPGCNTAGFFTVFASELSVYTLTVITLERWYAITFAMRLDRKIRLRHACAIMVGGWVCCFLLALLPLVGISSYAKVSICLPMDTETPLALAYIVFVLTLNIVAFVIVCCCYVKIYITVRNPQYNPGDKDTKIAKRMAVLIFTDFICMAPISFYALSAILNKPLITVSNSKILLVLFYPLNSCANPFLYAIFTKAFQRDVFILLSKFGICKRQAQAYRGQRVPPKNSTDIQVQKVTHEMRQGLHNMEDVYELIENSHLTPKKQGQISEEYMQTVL
Sequence of Androgen receptor (Homo sapiens) (P10275 whole entry, looked up): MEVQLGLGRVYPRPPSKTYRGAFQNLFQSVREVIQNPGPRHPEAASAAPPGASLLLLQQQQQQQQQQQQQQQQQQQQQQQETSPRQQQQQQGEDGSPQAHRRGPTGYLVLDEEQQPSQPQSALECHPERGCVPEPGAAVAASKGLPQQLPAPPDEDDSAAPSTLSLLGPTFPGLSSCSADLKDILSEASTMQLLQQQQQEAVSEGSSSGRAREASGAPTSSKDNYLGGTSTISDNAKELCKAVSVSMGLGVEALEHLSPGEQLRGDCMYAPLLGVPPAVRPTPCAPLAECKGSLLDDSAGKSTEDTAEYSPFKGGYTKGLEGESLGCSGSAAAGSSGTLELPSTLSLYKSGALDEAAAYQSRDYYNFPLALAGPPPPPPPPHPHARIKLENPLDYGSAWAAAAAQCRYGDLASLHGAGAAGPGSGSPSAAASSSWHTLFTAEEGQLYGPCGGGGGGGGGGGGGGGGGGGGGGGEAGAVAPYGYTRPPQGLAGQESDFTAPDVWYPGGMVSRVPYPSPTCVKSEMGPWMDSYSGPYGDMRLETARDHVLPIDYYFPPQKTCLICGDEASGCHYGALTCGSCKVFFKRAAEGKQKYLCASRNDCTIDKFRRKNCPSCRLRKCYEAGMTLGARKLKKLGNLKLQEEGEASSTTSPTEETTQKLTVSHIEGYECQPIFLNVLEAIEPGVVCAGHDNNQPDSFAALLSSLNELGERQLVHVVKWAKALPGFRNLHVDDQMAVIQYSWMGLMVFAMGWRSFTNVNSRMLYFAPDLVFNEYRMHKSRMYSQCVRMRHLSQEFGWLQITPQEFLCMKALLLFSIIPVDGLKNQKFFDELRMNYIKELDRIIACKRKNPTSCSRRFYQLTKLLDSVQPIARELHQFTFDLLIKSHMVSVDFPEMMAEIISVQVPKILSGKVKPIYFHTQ

| Compound | Potency [1] | Potency [2] | Potency [3] | Potency [4] | Potency [5] | outcome [6] | Potency [7] | Potency [8] | outcome [9] | Potency [10] | Potency [11] | Potency [12] | Potency [13] | Potency [14] | Potency [15] | PLD induction [4] | Potency [16] | Potency [17] | Potency [18] | Potency [19] |
| --- | --- | --- | --- | --- | --- | --- | --- | --- | --- | --- | --- | --- | --- | --- | --- | --- | --- | --- | --- | --- |
| Cn1c(=O)c2c(ncn2CC(O)CO)n(C)c1=O (configuration not stated) | inactive | inactive | inactive | inactive | inactive | inactive | inactive | inactive | inactive | inactive | inactive | inactive | inactive | inactive | inactive |  |  |  |  |  |
| C=CC[N+]1([C@H]2C[C@H]3[C@@H]4CC[C@H]5C[C@H](OC(C)=O)[C@@H](N6CCCCC6)C[C@]5(C)[C@H]4CC[C@]3(C)[C@H]2OC(=O)CC)CCCCC1 | inactive | inactive | inactive |  | inactive | inactive | inactive | inactive |  | inactive |  | inactive | inactive | inactive | inactive | -0.411% [at 7.66 µM] | inactive | inactive |  |  |
| CCOc1cc(OCC)c(C(=O)CCC(=O)O)cc1OCC | inactive | inactive | inactive | inactive | inactive | inactive | inactive | inactive | inactive | inactive |  | inactive | inactive |  |  |  | inactive | inactive | inactive |  |
| CNCC[C@@H](Oc1ccccc1C)c1ccccc1 | inactive | inactive | inactive | inactive | inactive | inactive | inactive | inactive | inactive |  |  | 23.7 µM (active) | inactive | inactive |  |  | inactive | 26.6 µM (active) |  | inactive |
| CN(C)CCCOc1nn(Cc2ccccc2)c2ccccc12 | inactive | inactive | inactive | inactive | inactive | inactive |  | inactive | inactive | inactive |  | inactive | inactive |  | inactive |  | inactive |  | inactive |  |
| CCCCCc1ccc(N)cc1 | inactive | inactive | inactive |  | inactive | inactive | inactive | inactive | inactive | inactive | inactive | inactive | inactive | inactive | inactive |  | inactive |  | inactive |  |
| NC1CCN(c2nc3c(cc2F)c(=O)c(C(=O)O)cn3-c2ccc(F)cc2F)C1 (configuration not stated) | inactive | inactive | inactive | inactive | inactive | inactive | inactive | inactive | inactive | inactive |  | inactive | inactive | inactive | inactive |  | inactive | inactive |  |  |
| O=C(O)C(c1ccc(Cl)cc1)c1ccc(Cl)cc1 | inactive | inactive | inactive |  | inactive | inactive | inactive | inactive | inactive | inactive | inactive |  | inactive | inactive | inactive |  | inactive | 61.1 µM (active) | inactive |  |

Source: PubChem BioAssay (Tox21)
